Data published in article PMC5540273 (PLoS ONE, 2017).

These molecules were tested on T1, YANK3. Settings: concentration: 1 μM,replicates: in singlicate; n = 1.
T1 construct: gene STK32C
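Further: KINOMEscan kinase panel screen.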

With `Cc1n[nH]c2ccc(-c3cc(OC[C@@H](N)Cc4ccccc4)cnc3-c3ccoc3)cc12.O=C(O)C(F)(F)F.O=C(O)C(F)(F)F` [GSK507358] as the molecule, how does the “%Inh” value read?
The value was 47%.

How did the “%Inh” value turn out when `Cl.Oc1cc(-c2nc(-c3ccccc3)[nH]c2-c2ccncc2)ccc1Cl` [SB-386023] was run?
The value was 0%.

Which “%Inh” value does the source give for `CCn1c(-c2nonc2N)nc2c(C#CC(C)(C)O)nc(OCCN)cc21.Cl.Cl` [GSK902056] here?
The value was 35%.

How did the “%Inh” value turn out when `CCN(CC)CCOc1ccc(Nc2ncc3cc(-c4c(Cl)cccc4Cl)c(=O)n(C)c3n2)cc1` [SB-601273] was run?
Its value is 27%.

Which “%Inh” value does the source give for `CC(C)Nc1cc(-c2ccc3c(N)n[nH]c3c2)nc(N)n1` [GSK2221681] here?
Its value is 2%.

`C=CC(=O)Nc1cc2c(Nc3ccc(F)c(Cl)c3)ncnc2cc1OCCCN1CCOCC1` [GW781483] was tested. Which “%Inh” value did it give?
The value was 0%.

For `C[C@@H](Oc1cc(-c2cnn(C3CCNCC3)c2)cnc1N)c1c(Cl)ccc(F)c1Cl`, which “%Inh” value is on record?
Its value is 0%.

For `CN(C)CCOc1ccc(-c2cc(-c3c[nH]nc3-c3ccccn3)ccn2)cc1` [GW835314], which “%Inh” value is on record?
Its value is 0%.

With `Cc1cc(C(=O)Nc2ccc(Oc3ccc4nc(NC(=O)C5CC5)cn4n3)cc2)nn1-c1ccccc1` as the molecule, how does the “%Inh” value read?
Its value is 0%.

How did the “%Inh” value turn out when `Cl.Cl.Nc1nc(-c2ccc3c(N)n[nH]c3c2)cc(N2CCCC(NC(=O)c3ccccc3)C2)n1` (stereo not drawn) [GSK2286775] was run?
The value was 0%.

With `COc1ccc(C[C@@H](CN)NC(=O)c2cc(Br)c(-c3ccnc4[nH]ccc34)s2)cc1.Cl.Cl` [GSK1389063] as the molecule, how does the “%Inh” value read?
The value was 50%.

How did the “%Inh” value turn out when `Cc1cc2cn[nH]c2cc1-c1cccc2c(N)c(C(N)=O)nnc12` was run?
Its value is 0%.

For `Cl.Cl.NC[C@H](CC1CCCCC1)NC(=O)c1cc(Br)c(-c2ccnc3[nH]ccc23)s1` [GSK1581427], which “%Inh” value is on record?
Its value is 18%.

How did the “%Inh” value turn out when `Cl.Cl.NC[C@H](Cc1ccc(C(F)(F)F)cc1)NC(=O)c1cc(Br)c(-c2ccnc3[nH]ccc23)s1` [GSK1487252] was run?
Its value is 13%.

With `Cc1occc1-c1nc(N)c(OC[C@@H](N)Cc2c[nH]c3ccccc23)cc1-c1cc2c(C)n[nH]c2cn1` [GSK1660450] as the molecule, how does the “%Inh” value read?
The value was 93.1%.

How did the “%Inh” value turn out when `C[C@@H]1CCN(C(=O)CC#N)C[C@@H]1N(C)c1ncnc2[nH]ccc12` was run?
Its value is 0%.

`CN(C)CC(O)COc1ccc(Nc2nccc(-c3cnn4nc(N5CCOCC5)ccc34)n2)cc1` (stereo not drawn) [GW767488] was tested. Which “%Inh” value did it give?
The value was 0%.

Which “%Inh” value does the source give for `CC(C)N1C(=O)Cc2cc(Nc3ncc(C(F)(F)F)c(NCc4cccc(S(C)(=O)=O)c4)n3)ccc21` here?
Its value is 0%.

`CNC(=O)c1ccccc1Sc1ccc2c(/C=C/c3ccccn3)n[nH]c2c1` was tested. Which “%Inh” value did it give?
Its value is 0%.

Which “%Inh” value does the source give for `NC(=O)c1cc(-c2ccccc2)cc2c(C3CCNCC3)c[nH]c12` [GSK301362] here?
The value was 26%.

`C[C@H]1Oc2cc(cnc2N)-c2c(nn(C)c2C#N)CN(C)C(=O)c2ccc(F)cc21` was tested. Which “%Inh” value did it give?
Its value is 3%.

With `Cc1ccc2c(-c3ccncc3)c(-c3ccc(F)cc3)nn2c1.Cl` [GW461484] as the molecule, how does the “%Inh” value read?
Its value is 12%.

`CCN(CC)CCCCNc1ncc2cc(-c3c(Cl)cccc3Cl)c(NC(=O)NC(C)(C)C)nc2n1` was tested. Which “%Inh” value did it give?
Its value is 0%.

`O=C(NCCCN1CCOC1=O)c1cnc(NCc2cc(Cl)ccc2Cl)nc1NC1CCCC1` was tested. Which “%Inh” value did it give?
The value was 2%.

How did the “%Inh” value turn out when `Nc1nc(Nc2ccccc2)cc(-c2ccc3c(N)n[nH]c3c2)n1` [GSK2225749] was run?
Its value is 6%.

`Cc1ccc(-n2nc(C(C)(C)C)cc2NC(=O)Nc2ccc(OCCN3CCOCC3)c3ccccc23)cc1` [GW839464] was tested. Which “%Inh” value did it give?
Its value is 0%.

`O=C(NCCNc1ccnc(NCc2ccc(F)cc2)n1)c1cc2ccccc2s1` [GSK1379944] was tested. Which “%Inh” value did it give?
The value was 7%.

These molecules were tested on T2, YES. Settings: concentration: 1 μM,replicates: in singlicate; n = 1.
T2 construct: gene YES1

How did the “%Inh” value turn out when `Cc1n[nH]c2ccc(-c3cc(OC[C@@H](N)Cc4ccccc4)cnc3-c3ccoc3)cc12.O=C(O)C(F)(F)F.O=C(O)C(F)(F)F` [GSK507358] was run?
The value was 22%.

How did the “%Inh” value turn out when `Cl.Oc1cc(-c2nc(-c3ccccc3)[nH]c2-c2ccncc2)ccc1Cl` [SB-386023] was run?
The value was 31%.

Which “%Inh” value does the source give for `CCn1c(-c2nonc2N)nc2c(C#CC(C)(C)O)nc(OCCN)cc21.Cl.Cl` [GSK902056] here?
Its value is 19%.

For `CCN(CC)CCOc1ccc(Nc2ncc3cc(-c4c(Cl)cccc4Cl)c(=O)n(C)c3n2)cc1` [SB-601273], which “%Inh” value is on record?
The value was 100%.

For `CC(C)Nc1cc(-c2ccc3c(N)n[nH]c3c2)nc(N)n1` [GSK2221681], which “%Inh” value is on record?
Its value is 4%.

With `C=CC(=O)Nc1cc2c(Nc3ccc(F)c(Cl)c3)ncnc2cc1OCCCN1CCOCC1` [GW781483] as the molecule, how does the “%Inh” value read?
Its value is 15%.

For `C[C@@H](Oc1cc(-c2cnn(C3CCNCC3)c2)cnc1N)c1c(Cl)ccc(F)c1Cl`, which “%Inh” value is on record?
Its value is 17%.

How did the “%Inh” value turn out when `CN(C)CCOc1ccc(-c2cc(-c3c[nH]nc3-c3ccccn3)ccn2)cc1` [GW835314] was run?
The value was 55%.

`Cc1cc(C(=O)Nc2ccc(Oc3ccc4nc(NC(=O)C5CC5)cn4n3)cc2)nn1-c1ccccc1` was tested. Which “%Inh” value did it give?
Its value is 25%.

With `Cl.Cl.Nc1nc(-c2ccc3c(N)n[nH]c3c2)cc(N2CCCC(NC(=O)c3ccccc3)C2)n1` (stereo not drawn) [GSK2286775] as the molecule, how does the “%Inh” value read?
The value was 14%.

How did the “%Inh” value turn out when `COc1ccc(C[C@@H](CN)NC(=O)c2cc(Br)c(-c3ccnc4[nH]ccc34)s2)cc1.Cl.Cl` [GSK1389063] was run?
Its value is 22%.

Which “%Inh” value does the source give for `Cc1cc2cn[nH]c2cc1-c1cccc2c(N)c(C(N)=O)nnc12` here?
The value was 0%.

Which “%Inh” value does the source give for `Cl.Cl.NC[C@H](CC1CCCCC1)NC(=O)c1cc(Br)c(-c2ccnc3[nH]ccc23)s1` [GSK1581427] here?
Its value is 1%.

`Cl.Cl.NC[C@H](Cc1ccc(C(F)(F)F)cc1)NC(=O)c1cc(Br)c(-c2ccnc3[nH]ccc23)s1` [GSK1487252] was tested. Which “%Inh” value did it give?
The value was 19%.

Which “%Inh” value does the source give for `Cc1occc1-c1nc(N)c(OC[C@@H](N)Cc2c[nH]c3ccccc23)cc1-c1cc2c(C)n[nH]c2cn1` [GSK1660450] here?
The value was 40%.

`C[C@@H]1CCN(C(=O)CC#N)C[C@@H]1N(C)c1ncnc2[nH]ccc12` was tested. Which “%Inh” value did it give?
Its value is 0%.

Which “%Inh” value does the source give for `CN(C)CC(O)COc1ccc(Nc2nccc(-c3cnn4nc(N5CCOCC5)ccc34)n2)cc1` (stereo not drawn) [GW767488] here?
The value was 0%.

`CC(C)N1C(=O)Cc2cc(Nc3ncc(C(F)(F)F)c(NCc4cccc(S(C)(=O)=O)c4)n3)ccc21` was tested. Which “%Inh” value did it give?
The value was 9%.

How did the “%Inh” value turn out when `CNC(=O)c1ccccc1Sc1ccc2c(/C=C/c3ccccn3)n[nH]c2c1` was run?
The value was 0%.

How did the “%Inh” value turn out when `NC(=O)c1cc(-c2ccccc2)cc2c(C3CCNCC3)c[nH]c12` [GSK301362] was run?
Its value is 24%.

For `C[C@H]1Oc2cc(cnc2N)-c2c(nn(C)c2C#N)CN(C)C(=O)c2ccc(F)cc21`, which “%Inh” value is on record?
The value was 2%.

`Cc1ccc2c(-c3ccncc3)c(-c3ccc(F)cc3)nn2c1.Cl` [GW461484] was tested. Which “%Inh” value did it give?
The value was 0%.

`CCN(CC)CCCCNc1ncc2cc(-c3c(Cl)cccc3Cl)c(NC(=O)NC(C)(C)C)nc2n1` was tested. Which “%Inh” value did it give?
The value was 94.6%.

With `O=C(NCCCN1CCOC1=O)c1cnc(NCc2cc(Cl)ccc2Cl)nc1NC1CCCC1` as the molecule, how does the “%Inh” value read?
Its value is 31%.

How did the “%Inh” value turn out when `Nc1nc(Nc2ccccc2)cc(-c2ccc3c(N)n[nH]c3c2)n1` [GSK2225749] was run?
Its value is 0%.

For `Cc1ccc(-n2nc(C(C)(C)C)cc2NC(=O)Nc2ccc(OCCN3CCOCC3)c3ccccc23)cc1` [GW839464], which “%Inh” value is on record?
The value was 32%.

With `O=C(NCCNc1ccnc(NCc2ccc(F)cc2)n1)c1cc2ccccc2s1` [GSK1379944] as the molecule, how does the “%Inh” value read?
Its value is 11%.
